# Compound activity: PubChem, National Center for Advancing Translational Sciences (NCATS)
# FUS suppressor: rescues growth of FUS-expressing yeast | S. cerevisiae FUS-expressing, growth rescue, OD600, 24 h | Potency, µM (highest dose often 76.6 µM), actives largely listed as activators | 0.24% of 390,000 active | AID 1347120;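 also: plate controls were DMSO vehicle for no effect and reference control for full effect; nearly all actives have a fitted effect of over 55% in size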
#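 Steps: raffinose overnight preculture; dilution to OD 0.005 in 2% galactose minimal medium; compound addition (concentration series); 24hr at 30C, 99% humidity; absorbance read at 600 nm.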
# aSyn yeast inh: alpha-synuclein toxicity inhibition in yeast; Yeast expressing alpha-synuclein, growth rescue, BacTiter-Glo, 24 h; Potency, µM (doses to about 46.1 µM), inactives show top-dose growth rescue (activation), hits mostly activators; 0.14% of 370,000 active; AID 652106; also: % of control where 0% means no effect; nearly all actives have a fitted effect of over 65% in size
#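 Galactose-induced alpha-syn yeast (OD600=0.02, raffinose-pregrown) + pinned cpd, 24 hr, 30 deg C; growth by BacTiter-Glo luminescence. Growth restoration scores as activation.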
# TDP43 rescue: TDP-43 toxicity inhibition in yeast; TDP-43 expressing yeast growth rescue, BacTiter-Glo, 24 h; Potency, µM (series often up to 46.1 µM), without a hit: at the top dose growth rescue (activation), hits mostly activators; 1.8% of 410,000 active; AID 652104; also: % of control where 0% means no effect; nearly all actives have a fitted effect of over 50% in size
#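 In this qHTS, compounds that restore growth of yeast expressing TDP-43 appear as activators. Cells (OD600=0.02, galactose medium, raffinose-pregrown) are incubated with compound 24 hr at 30 deg C and growth is quantified by BacTiter-Glo.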
# Abeta yeast res: compounds reversing amyloid beta toxicity in yeast. yeast expressing A-beta42, growth rescue, OD600, 48 h; response scale: 0% DMSO, 100% iron-clioquinol control. Potency, µM (titrated, usually from 46.1 µM), actives largely listed as activators. 0.063% of 410,000 active. AID 1347071; also: nearly all actives have a fitted effect of over 55% in size
#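 Yeast growth medium received pinned compounds, then yeast cells expressing toxic A-beta were added; plates incubated at 30 C for 48 hr. Growth read as absorbance at 600 nm, normalized to DMSO and equimolar FeCl3 plus clioquinol controls.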
# Active calls of the source: *; i = inactive; ? = inconclusive; . = no result given; [ ] = another dose, or the depositor's remark. Shown are actives, neighbours in structure and some others; about 2.1% of the full set was active somewhere. Calls follow the shape of the dose curve; as a rule, active = well fitted curve in the direction sought with a large enough effect; inconclusive = small, poorly fitted or top-dose-only effect, or another doubt; inactive = no such curve, though single readings can be large; an effect the other way counts as inactive or inconclusive. Potency is read from the fitted curve at half-maximal effect.
SMILES,FUS suppressor,aSyn yeast inh,TDP43 rescue,Abeta yeast res
Cn1c(N)c(C(=O)CSc2ccc3c(c2)OCCO3)c(=O)n(C)c1=O,i,-11.4%,-2.3%,i
O=[N+]([O-])c1cccc(N/N=C/c2cccc(O)c2O)c1,i,15.6%,12.6µM*,i
Cc1nn(CC(=O)Nc2cccc(C(F)(F)F)c2)c(=O)c2cccn12,i,6.31µM*,0.7%,i
COc1ccc(N2CCN(C(=O)c3ccc(N(C)S(=O)(=O)c4ccc(OC)cc4)cc3)CC2)cc1,?,20.6%,24.2%,i
CC(C)Cc1ccc(C(C)C(=O)Nc2ccc(O)cc2)cc1 (configuration not stated),i,-15.4%,11.2µM*,i
COc1ccc(N=C2SCC(=O)N2Cc2ccccc2)cc1,i,-14.2%,12.6µM*,i
CCN(C(=O)c1ccc2c(c1)N(Cc1cccc(Cl)c1)C(=O)c1ccccc1S2=O)c1ccccc1 (configuration not stated),31.6µM*,.,-19.1%,i
CC1=C(C(=O)OCC2CCCCC2)C(c2ccc(Cl)cc2Cl)CC(=O)N1 (configuration not stated),?,.,24.5%,i
Cc1ccc(-c2nnn(CC(=O)N(CC3CCCO3)C(C(=O)NC3CCCC3)c3ccc(F)cc3)n2)o1 (configuration not stated),i,1.0%,6.8%,i
O=C1CCCc2[nH]c(=O)c(C(=O)NCc3ccccc3)cc21,.,-1.1%,.,.
COC(=O)c1ccc2nc(-c3ccco3)c(Cc3ccc(C)cc3)n2c1,i,?,20µM*,i
CN1CCN(C(=O)c2cc3c(=O)n4ccccc4nc3s2)CC1,i,1.2%,-10.6%,i
CC(C)(C)C(=O)Nc1ccccc1C(=O)Nc1cc(Cl)ccc1Cl,i,-1.4%,22.4µM*,i
CSc1ccc(/C=C2\C=Cc3cc([N+](=O)[O-])ccc32)cc1,.,-6.9%,.,.
COc1cccc2[nH]c(C(=O)NCC3CCCO3)cc12 (configuration not stated),i,9.4%,-6.7%,i
CSc1cccc(NC(=O)c2c(Cl)cnn2C)c1,i,1.6%,?,i
Cc1ccc(Cl)cc1NC(=O)N1CCC(CN2CCCCCC2)CC1,i,.,14.1%,i
O=C(CSc1nccn1-c1cccc(Cl)c1)Nc1ccc2c(c1)OCO2,i,.,17.8µM*,i
COc1cccc2cc(C(=O)N(Cc3cccs3)Cc3cccs3)c(=O)oc12,.,4.0%,.,.
COc1cc(OC)cc(C(=O)N2CCCc3ccccc32)c1,i,9.6%,4.1%,i
CC(=O)Nc1ccc(-c2ccnc3c2CC(C)(C(=O)Nc2ccc(C(C)C)cc2)O3)cc1 (configuration not stated),?,-34.8%,35.5µM*,i
Cc1ccc(C(C)C)c(OCC(=O)Nc2cccc(-c3nc4ncccc4o3)c2)c1,i,.,22.4µM*,i
CCc1nnc(NC(=O)c2ccc(S(=O)(=O)N(CC(C)C)CC(C)C)cc2)o1,i,22.4µM*,?,i
COc1cccc(-c2csc(N3CCN(C(=O)Nc4ccc(F)cc4)CC3)n2)c1,12.6µM*,-3.8%,17.8µM*,i
CN(C)c1cc(N2CCOCC2)nc(C#N)n1,.,9.1%,.,.
SMILES,FUS suppressor,aSyn yeast inh,TDP43 rescue,Abeta yeast res
Cc1ccc(/C(N)=N/OC(=O)Cc2ccccc2)cc1,i,-20.0%,8.7%,i
CCN1C(C(=O)c2ccccc2)=C(OC(=O)c2ccc(OC)cc2)c2ccccc2S1(=O)=O,i,.,9.7%,i
Cc1cc(-c2nc3ncccc3o2)ccc1NC(=O)c1ccc(Cl)cc1,i,.,-4.0%,i
Cc1nc(Nc2ccc(Cl)cc2)c2oc3ccccc3c2n1,i,-14.2%,8.7%,i
S=C(NCc1ccccc1)NCc1ccc(CNC(=S)NCc2ccccc2)cc1,i,-2.7%,7.6%,i
COc1ccccc1CC(=O)Nc1nc(-c2ccc(F)c(F)c2)cs1,i,-7.4%,17.8µM*,i
Cc1ccccc1OCCSc1nc2ccc(NC(=O)c3cccs3)cc2s1,?,.,-22.4%,i
O=C(Nc1ccccc1Cl)c1cc(C2CCCN(C(=O)CCc3ccccc3)C2)on1 (configuration not stated),i,3.1%,?,i
Cc1c(NC(=O)CSc2ccc(Cl)cc2)cccc1-c1nc2ncccc2o1,i,2.3%,14.1µM*,i
CC(C)CC(=O)NC(=S)Nc1ccccc1N1CCCC1,i,9.5%,22.8%,7.08µM*
Cc1cc(Nc2cccc(Cl)c2)nc2ccc(NC(=O)c3cncc(Br)c3)cc12,31.6µM*,.,22.4µM*,i
COc1ccc(N2CCN(C(=O)c3nc(SC)ncc3Cl)CC2)cc1,i,.,20µM*,i
Cc1cc(C)nc(N/N=C2/CCSc3ccc(F)cc32)n1,i,-4.0%,7.8%,i
Cn1c(=O)c(Cc2ccccc2)c(O)c2ccccc21,i,-1.4%,-1.5%,i
O=c1c2c3c(sc2nc2n1CCCCC2)CCCC3,i,-4.0%,12.6µM*,i
Cc1ccc2c(c1)C(c1ccc(F)cc1)N(C(=O)C(C)C)CC(=O)N2 (configuration not stated),i,.,-7.8%,i
COc1ccc(F)cc1S(=O)(=O)NCCc1csc(-c2ccc(Cl)cc2)n1,?,.,?,i
Cc1cc(NC(=O)CSc2nnc(-c3ccco3)n2C)no1,i,0.4%,7.2%,i
COc1ccc(C(=O)c2cn(Cc3ccc(C)cc3)c3cc4c(cc3c2=O)OCO4)cc1,i,.,15.9%,i
Cc1cnc(NC(=O)CSc2nc3ccccc3s2)s1,i,4.1%,14.1µM*,i
COc1cc(-c2cc(OC)c3c(C)oc(C)c3c(=O)c2)ccc1OC(=O)c1cccc(Cl)c1,?,.,20µM*,i
CCCC1=Nc2cc(C(=O)NCc3ccccc3)ccc2Sc2ccccc21,i,.,22.8%,i
COCc1cc(Sc2ccc(Br)cc2)nc(-c2ccccc2)n1,i,-6.7%,23.0%,i
Cc1ccc(-c2nc(Cn3c(SCc4ccc(F)cc4)nc4cccnc43)c(C)o2)cc1,i,.,26.3%,i
CC1CC1c1ccc(/C=C(\C#N)C(=O)Nc2ccccc2Cl)o1 (configuration not stated),.,17.1%,11.2µM*,i
Cc1ccc(OCc2nc3ccccc3n2C(C(=O)NC(C)(C)C)c2ccccc2)cc1 (configuration not stated),i,1.9%,7.2%,i
O=C(Nc1cccc(C(F)(F)F)c1)c1ccc(Cn2cc(Br)cn2)o1,i,-12.1%,12.6µM*,i
CCCCN1C(C(=O)c2ccccc2)=C(OC(=O)CC)c2ccccc2S1(=O)=O,i,.,22.4µM*,i
CN1c2ccccc2-c2nc3ccccc3n2C1c1cccs1 (configuration not stated),i,-34.7%,7.08µM*,i
COc1cc2ccccc2cc1C(=O)N1CCN(c2ccccc2O)CC1,?,0.5%,12.6µM*,i
